Measured values reported in PubChem BioAssay AID624116 (National Center for Advancing Translational Sciences (NCATS), 2012).
Inconclusive results are not listed. The call rests on the fitted dose curve; in most records, active means well fitted activation curve with a large enough effect; inconclusive means small, poorly fitted or top-dose-only effect; inactive means no such curve, though single readings can be large or run the other way.

assay: qHTS Assay for Rab9 Promoter Activators: Hit Validation Using Renilla Luciferase Read-Out for Rab9; settings: Huh7 Rab9 promoter Renilla luciferase reporter, 24 h; series mostly up to 76.9 µM; activation, negative = inhibition: at the top concentration; further: % of control where 0% means no effect
Procedure, shortened: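 Luciferase reporter read-out: promoter activation measured by luminescence after 10 min with detection reagent at room temperature. Cells were Huh7 with a stable promoter-luciferase construct, treated 24 h at 37 deg C.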

activation, negative = inhibition, inactive:
CCOC(=O)c1ccc(NC(=O)Oc2cc(C)c(Cl)cc2C(C)C)cc1 -0.506%
CC(=O)Nc1nnc(SCC(=O)NCCOc2ccccc2)s1 -5.36%
Cc1ccccc1NC(=O)CSc1ccc(-c2cccnc2)nn1 11.8%
CC(Sc1nnc(C(F)(F)F)n1C)C(=O)Nc1ccc(S(N)(=O)=O)cc1 (stereo not drawn) -0.0442%
COc1ccc(NC(=O)Nc2ccc(Cc3ccncc3)cc2)cc1OC -56.6%
Fc1ccc(-c2nc3nc4ccccc4nc3n2Cc2ccco2)cc1 -26%
CCC(C)(C)NC(=O)C(c1ccc(OC)cc1)N(Cc1cccs1)C(=O)CCC(=O)Nc1cc(C)on1 (stereo not drawn) 6.22%
COC(=O)c1ccccc1NC(=O)c1ccc(-c2ccc(Br)cc2)o1 -10.6%
COc1cccc(CNC(=O)CN(c2cc(C)cc(C)c2)S(=O)(=O)c2c(C)noc2C)c1 6.58%
COCCNC(=O)Cn1nc(-c2ccccc2)c2ccccc2c1=O -3.11%
O=C(CSc1nnc(-c2ccc([N+](=O)[O-])cc2)o1)Nc1ccccn1 -5.92%
O=C(CCCn1c(=O)oc2ccccc21)N1CCN(c2ccccn2)CC1 -4.46%
S=C1NCN(CCc2ccccc2)CN1Cc1ccccc1 -1.12%
CC(C)C1(CCNC(=O)c2cccs2)CCOC(C)(C)C1 (stereo not drawn) 6.93%
Cc1[nH]n(-c2cccc3ccccc23)c(=O)c1/C=N/c1sc2c(c1C#N)CCC2 -5.17%
CC(=O)NC(CCCN1C(=O)c2ccccc2C1=O)c1nnn(C)n1 (stereo not drawn) -10.2%
COc1ccc(S(=O)(=O)NC(C(=O)NCCc2ccccn2)C(C)C)cc1 (stereo not drawn) -2.29%
Cc1ccc(C)c(Nc2cc(C)nc3ncnn23)c1 -1.68%
CNC(=O)Cn1nc(C)c2ccccc2c1=O -0.365%
COc1ccc2oc(=O)c(C(=O)NC(C)c3ccccc3)cc2c1 (stereo not drawn) 6.37%
COc1ccc(NC(=O)CN(C)C(=O)c2ccc(=O)[nH]c2)cc1 4.55%
COCCNC(=O)C1CCC(CNS(=O)(=O)c2ccc(F)cc2)CC1 (stereo not drawn) -3.79%
O=CN1CCN(C(=O)c2ccccc2Cl)CC1 -5.76%
CCCc1cc(C(=O)Nc2ccccc2SC)no1 -2.35%
COC(=O)c1cn(NC(=O)C2CCCCC2)c(=O)c2ccccc12 0.264%
Cc1nnc2n(c1=O)N=C(c1ccc(Cl)cc1)CS2 1.19%
CCOCC(=O)Nc1c(C(=O)Nc2ccc3c(c2)OCCO3)oc2ccccc12 -30.9%
CC(Sc1ncnc2c1cnn2-c1ccccc1)C(=O)Nc1ccc(N2CCOCC2)cc1 (stereo not drawn) -13.2%
CCCCn1c(CCNC(=O)c2cccs2)nc2ccccc21 -4.02%
Cc1nc(-c2ccccn2)sc1C(=O)Nc1ccc(F)cc1F -4.26%
CCCCCCC(=O)Nc1ccc(C(=O)N/N=C/c2cccnc2)cc1 4.77%
Nc1ccccc1C(=O)N/N=C1/C2CN3CCN(C2)CC1(Cc1ccccc1)C3 3.83%
CC1CCCN(S(=O)(=O)c2ccc(C(=O)Nc3nnc(-c4ccncc4)o3)cc2)C1 (stereo not drawn) -50.3%
Brc1ccccc1-c1nnc(CSc2nnc3sc4ccccc4n23)o1 -17.1%
CCCN(CCC)CCCNC(=O)c1cc2cc3ccc(Cl)cc3nc2o1 1.11%
O=C(c1cccc(Oc2ccc([N+](=O)[O-])cc2)c1)N1CCOCC1 -14.1%
COc1ccccc1C(=O)Nc1nnc(SCC(=O)NC2CCCC2)s1 8.95%
Cc1ccc2c(c1)sc1nc(=O)n(-c3ccccc3)c(=O)n12 -16.2%
